Where “and” joins values, the source holds several entries; their conditions need not be identical. Identical values can stand only once. The whole screen tested about 5,500 compounds, of which about 2,000 (36%) were called active. Not shown: some 18% with an inconclusive outcome. Rule as the data show it: active = normalized growth mostly below about 0.91 (no sharp cut-off); inconclusive = no clear call, values can overlap the other calls; inactive = mostly above about 0.92. The list shows a part of the results.
Test: chemical genetic growth profiling, strain panel (AID 1159580);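 also: tested at 20 µM; growth read once vehicle control cultures reached saturation at 30 °C; 1 = growth at the plate median or of vehicle wells; lower values mean less growth of the strain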
Conditions: S. cerevisiae deletion strains, growth OD

Measured: normalized growth

CCCCc1nc(Cl)c(CO)n1Cc1ccc(-c2ccccc2-c2nn[nH]n2)cc1
inactive: locus YAL013W, strain DEP1, active compounds read low 1.01 | locus YAL021C, strain ccr4, active compounds read low 0.992 | locus YAL026C, strain drs2, active compounds read low 0.99 | locus YAL030W, strain snc1, active compounds read low 0.974 | locus YBL061C, strain skt5, active compounds read low 0.99 | locus YBR009C, strain hhf1, active compounds read low 0.993 | locus YBR021W, strain FUR4, active compounds read low 1.01 | locus YBR023C, strain chs3, active compounds read low 0.981 | locus YBR171W, strain sec66, active compounds read low 0.994 | locus YBR229C, strain ROT2, active compounds read low 1.01 | locus YBR231C, strain swc5, active compounds read low 0.968 | locus YBR279W, strain paf1, active compounds read low 0.986 | locus YCL011C, strain gbp2, active compounds read low 0.984 | locus YCL016C, strain dcc1, active compounds read low 0.983 | locus YCL029C, strain bik1, active compounds read low 1.01 | locus YCL061C, strain MRC1, active compounds read low 0.989 | locus YCL069W, strain vba3, active compounds read low 0.985 | locus YCR088W, strain abp1, active compounds read low 0.976 | locus YDL005C, strain med2, active compounds read low 0.977 | locus YDL035C, strain GPR1, active compounds read low 1.02 | locus YDL040C, strain nat1, active compounds read low 0.971 | locus YDL074C, strain BRE1, active compounds read low 1.03 | locus YDL101C, strain DUN1, active compounds read low 1.01 | locus YDL134C, strain PPH21, active compounds read low 1.01 | locus YDL185W, strain tfp1, active compounds read low 1 | locus YDL192W, strain arf1, active compounds read low 1 | locus YDR001C, strain nth1, active compounds read low 0.992 | locus YDR069C, strain doa4, active compounds read low 0.975 | locus YDR101C, strain arx1, active compounds read low 0.996 | locus YDR137W, strain rgp1, active compounds read low 0.986 | locus YDR150W, strain NUM1, active compounds read low 1.01 | locus YDR159W, strain sac3, active compounds read low 0.943 | locus YDR162C, strain NBP2, active compounds read low 1.01 | locus YDR195W, strain ref2 0.93 | locus YDR297W, strain sur2, active compounds read low 0.993 | locus YDR318W, strain mcm21, active compounds read low 1.01 | locus YDR334W, strain swr1, active compounds read low 0.966 | locus YDR335W, strain msn5, active compounds read low 0.992 | locus YDR388W, active compounds read low 1 | locus YDR392W, strain spt3, active compounds read low 1 | locus YDR502C, strain sam2, active compounds read low 0.997 | locus YEL003W, strain gim4, active compounds read low 1.01 | locus YEL037C, strain rad23, active compounds read low 0.985 | locus YEL061C, strain CIN8 (second series), active compounds read low 0.982 | locus YEL061C, strain CIN8, active compounds read low 1.01 | locus YER015W, strain faa2, active compounds read low 0.996 | locus YER016W, strain bim1, active compounds read low 0.976 | locus YER110C, active compounds read low 1 | locus YER111C, strain swi4, active compounds read low 0.967 | locus YER155C, strain BEM2 (second series), active compounds read low 0.968 | locus YER155C, strain BEM2, active compounds read low 0.973 | locus YER167W, strain BCK2, active compounds read low 1.01 | locus YFR010W, strain ubp6, active compounds read low 0.985 | locus YGL078C, strain dbp3, active compounds read low 0.995 | locus YGL086W, strain mad1, active compounds read low 0.993 | locus YGL167C, strain pmr1, active compounds read low 0.978 | locus YGL173C, strain kem1, active compounds read low 0.986 | locus YGL227W, strain vid30, active compounds read low 0.982 | locus YGL240W, strain doc1, active compounds read low 0.981 | locus YGL248W, strain PDE1, active compounds read low 1.01 | locus YGL253W, strain hxk2, active compounds read low 0.985 | locus YGR078C, strain PAC10, active compounds read low 1.02 | locus YGR135W, strain pre9, active compounds read low 0.998 | locus YGR229C, strain SMI1, active compounds read low 1.01 | locus YGR252W, strain gcn5, active compounds read low 1 | locus YHR013C, strain ard1, active compounds read low 1.01 | locus YHR027C, strain rpn1, active compounds read low 1 | locus YHR030C, strain SLT2, active compounds read low 1.01 and 0.941 | locus YHR079C, strain IRE1 (second series), active compounds read low 0.995 | locus YHR079C, strain IRE1, active compounds read low 0.969 | locus YHR094C, strain hxt1, active compounds read low 0.992 | locus YHR129C, strain ARP1, active compounds read low 1.01 | locus YHR142W, strain chs7, active compounds read low 0.986 | locus YHR200W, strain rpn10, active compounds read low 0.999 | locus YIL066C, strain RNR3, active compounds read low 1.01 | locus YIL073C, strain SPO22, active compounds read low 1.08 | locus YIL125W, strain kgd1, active compounds read low 0.994 | locus YIR030C, strain dcg1, active compounds read low 0.995 | locus YJL092W, strain hpr5, active compounds read low 1 | locus YJL095W, strain BCK1 (second series), active compounds read low 0.985 | locus YJL095W, strain BCK1, active compounds read low 1.02 and 0.998 | locus YJL115W, strain asf1, active compounds read low 0.994 | locus YJL129C, strain trk1, active compounds read low 0.963 | locus YJL134W, strain LCB3, active compounds read low 1 | locus YJL154C, strain vps35, active compounds read low 0.969 | locus YJL164C, strain tpk1, active compounds read low 1 | locus YJL166W, strain qcr8, active compounds read low 0.98 | locus YJL168C, strain set2, active compounds read low 0.996 | locus YJL187C, strain SWE1 (second series), active compounds read low 1.01 | locus YJL187C, strain SWE1, active compounds read low 0.981 | locus YJR043C, strain POL32, active compounds read low 1.02 | locus YJR066W, strain TOR1, active compounds read low 0.987
